Results taken from PubChem BioAssay (NCI).
Values joined by “and” are separate entries in the source; they are usually repeats but may differ in a detail not shown here. Equal entries are not always repeated. About 83,000 compounds went through this panel and 20% of them were active in at least one assay; those are over-represented in the sample as a whole.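 Single-dose data. Exposure time 48 hours. Values below 10 considered active.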 Unmarked numbers belong to inactive results. Where a SMILES comes first, the peptide text is derived from it.

Each molecule was assayed on SK-MEL-28 melanoma (assay: NCI-60 one-dose screen, 48 h (100 = growth as untreated, 0 = no growth, -100 = all killed)). Settings: 10 µM unless noted.
Procedure: Growth inhibition of the SK-MEL-28 human tumor cell line is measured as a screen for anti-cancer activity. Cells are grown in 96 well plates and exposed to the test compound for 48 hours. Compounds are tested at a single concentration, which is 10^-5 M for most compounds. The reported endpoint is percent growth (GI% or GIPRCNT), where numbers from 0 - 100% represent growth inhibition, and numbers from -100% - 0 represent cell death. For example, a value of 40 represents 60% growth inhibition. A value of 0 means no net growth occurred over the course of the experiment. A value of -40 indicates 40% of cells at the beginning of the experiment died by the end of the experiment. A value of -100 means all cells are dead at the end of the experiment.
NCI-60 Human Tumor Cell Lines Screen was performed using the standard one-dose NCI protocol, which is described in more detail at https://dtp.cancer.gov/discovery_development/nci-60/default.htm.
Compounds with GIPRCNT values below 10 were considered active. Activity score was based on GIPRCNT using the following formula: […]
Score is 0 for GIPRCNT values of 100 or above, 50 for GIPRCNT values of 0, and 100 for GIPRCNT values of -100.

SMILES	growth
O=c1[nH]cnc2c1ncn2C1OC(CO)C(O)C1O (stereo not given)	113% and 116% and 118%
CC[C@H](CC[C@@H](C)[C@H]1CC[C@H]2[C@@H]3CC=C4C[C@@H](O)CC[C@]4(C)[C@H]3CC[C@]12C)C(C)C	99.9% and 103%
Cl	136%
CCCCCCCCCCCCCCCCC(C(=O)O)C(O)(CC(=O)O)C(=O)O (stereo not given)	108%
Fc1ccc([I+]c2ccc(F)cc2)cc1	95.8%
Cc1ccc(=O)[nH]n1	111% and 115%
NC(Cc1c[nH]c2ccccc12)C(=O)O (stereo not given)	132% and 106%
O=C(O)CCCl	105%
COc1cc(C(O)C2C(=O)OCC2C2(c3ccc4c(c3)OCO4)SCCCS2)cc(OC)c1OC (stereo not given)	108%
O=C(/C=C/c1ccccc1)c1ccccc1	115%
NN1CCOC(c2ccccc2)C1 (stereo not given)	112%
CCCCNc1ccc(Nc2ccccc2)cc1	94.9%
CC(C)NC(=O)N/C=C(\C#N)C(N)=O	100%
COc1ccc(N/C=C/C2=[N+](C)c3ccccc3C2(C)C)c(OC)c1	113%
O=C(Cc1ccccc1)c1ccc(O)c(Cl)c1	49.4%
c1ccc2c(c1)OC1OC2Oc2ccccc21	103%
CN1CNC(=O)NC1	113% and 118%
O=C(CO)C(O)C(O)C(O)C(O)CO (stereo not given)	108% and 101%
CC(=O)Nc1ccc(S(N)(=O)=O)cc1	107% and 110%
Nc1ccc2c(O)cc(S(=O)(=O)O)cc2c1	101% and 114%

SMILES	growth
OC1COC(OCc2ccccc2)C(O)C1O (stereo not given)	104%
C#CCOC(=O)Nc1ccccc1	103%
Brc1ccc(SSc2ccc(Br)cc2)cc1	97.6%
O=C1OC(C(O)C(O)CO)C(O)=C1O (stereo not given)	118% and 107%
COc1ccc(Nc2ccc3ccccc3c2)cc1	89.8%
CC1=C/C(O)CC(=O)Cc2nc(co2)C(=O)N2CCC=C2C(=O)OC(C(C)C)C(C)/C=C\C(=O)NC/C=C\1 (stereo not given)	32.6%
O=C1C=C(Nc2ccccc2)c2ccccc2C1=O	105% and 114%
c1ccc(-c2nc3ccccc3s2)cc1	104%
NC(=O)NCCCC(N)C(=O)O (stereo not given)	99%
NC(Cc1ccccc1)C(=O)NC(Cc1ccccc1)C(=O)O (stereo not drawn) (H-Phe-Phe-OH; configuration not given here)	103% and 105%
ClCCOCCOc1ccc(C2CCCCC2)cc1	102%
CC(C)(O)C(=O)O	104%
CCCCCCCCCCNC(=O)CI	58.4%
CCCCOc1ccc(Nc2cc(Cl)ccc2C(=O)O)cn1	122% and 113%
CC(C)NCC(O)c1ccc(O)c(O)c1 (stereo not given)	107% and 116% and 101%
CCCCCCCCCCCCCCCc1ccc(N)c(OC2OC(CO)C(O)C(O)C2O)c1 (stereo not given)	112%
O=C1CSC2=NCCN12	78.5% and 85.8%
C/C(=C\c1ccccc1)c1ccccn1	107%
O=[N+]([O-])c1cccc(SSc2cccc([N+](=O)[O-])c2)c1	110%
O=CN1CCCCC1	110%
